# Experimental data: PubChem BioAssay (NCI)
# This is part of a sample that, as a whole, favours compounds with a hit. Of some 79,000 tested, about 15% had one in any assay. Values without a mark were called inactive. Calls of active or inactive are those of the source. No stated cut-off is given here; in the data, active means growth inhibition above about 70%; inactive means the rest.
# Columns and labels:
# [1] = NCI Yeast Anticancer Drug Screen. Data for the rad50 strain (AID 155);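 further: 0% = growth of vehicle-only cultures of the same strain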; conditions: S. cerevisiae rad50 strain growth inhibition, stronger effect = higher value
# Summary of the method: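 Growth of the mutant yeast was measured after compound exposure and referenced to vehicle-treated cultures.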
# [2] = NCI Yeast Anticancer Drug Screen. Data for the mec2-1 strain (AID 157); conditions: S. cerevisiae mec2-1 strain, stronger effect = higher value
# Summary of the method: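 Cells of the genetically defined mec2-1 yeast strain are incubated with test compound. Inhibition of growth is calculated against vehicle-treated controls.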
# [3] = NCI Yeast Anticancer Drug Screen. Data for the sgs1 mgt1 strain (AID 161);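 further: 0% = growth of cultures given vehicle only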; conditions: S. cerevisiae sgs1 mgt1 strain, stronger effect = higher value
# Summary of the method: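 Read-out: growth inhibition vs vehicle controls. Cells: mutant yeast strain deficient in DNA damage repair.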
# [4] = NCI Yeast Anticancer Drug Screen. Data for the cln2 rad14 strain (AID 165);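 further: 0% = growth equal to vehicle treated cultures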; conditions: S. cerevisiae cln2 rad14 strain, stronger effect = higher value
# Summary of the method: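 The screen exposed genetically defined yeast (cln2 rad14) to test compounds and scored growth inhibition relative to vehicle-treated controls.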
# [5] = NCI Yeast Anticancer Drug Screen. Data for the bub3 strain (AID 167); conditions: S. cerevisiae bub3 mutant strain, stronger effect = higher value
# Summary of the method: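 Whole-cell yeast assay. The mutant strain was incubated with compounds, and growth inhibition was determined by comparison with vehicle-treated cells.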
# [6] = NCI Yeast Anticancer Drug Screen. Data for the mlh1 rad18 strain (AID 175); conditions: S. cerevisiae mlh1 rad18 strain growth inhibition, stronger effect = higher value
# Summary of the method: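 Compound-treated yeast growth, normalised to vehicle controls. Strain bears defined DNA repair mutations.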
# [7] = at 5.0 µM (retest, dose inferred, filed as 0.5)
# [8] = at 50.0 µM (retest, dose inferred, filed as 5.0)
SMILES,"growth inhibition [1, 7]","growth inhibition [1, 8]",growth inhibition ([1]; at 50.0 µM),"growth inhibition [2, 7]","growth inhibition [2, 8]",growth inhibition ([2]; at 50.0 µM),"growth inhibition [3, 7]","growth inhibition [3, 8]",growth inhibition ([3]; at 50.0 µM),"growth inhibition [4, 7]","growth inhibition [4, 8]",growth inhibition ([4]; at 50.0 µM),"growth inhibition [5, 7]","growth inhibition [5, 8]",growth inhibition ([5]; at 50.0 µM),"growth inhibition [6, 7]","growth inhibition [6, 8]",growth inhibition ([6]; at 50.0 µM)
O=S(O)CCCCSSCC(O)C(O)CSSCCCCS(=O)O (centres undefined),-7%,21%,49.4%,12%,44%,56.1%,6%,50%,78.8% (active),-10%,24%,37%,3%,55%,57.5%,3%,33%,73% (active)
CCN(CC)c1ccc(C(=C2C=CC(=[N+](CC)CC)C=C2)c2ccc(N(CC)CC)cc2)cc1,97% (active),91% (active),67.5%,98% (active),92% (active),73% (active),98% (active),92% (active),77.5% (active),97% (active),91% (active),76% (active),98% (active),90% (active),74.6% (active),97% (active),90% (active),–
CCCCCCCc1c(Cl)nc(Cl)nc1Cl,11%,92% (active),78.3% (active),12%,97% (active),88.3% (active),3%,96% (active),87% (active),11%,78% (active),46%,4%,99% (active),76.2% (active),16%,96% (active),–
C=C1CC2(CC(c3ccccc3OC)OC(c3ccccc3OC)C2)OC1=O (centres undefined),34%,58%,61.1%,15%,10%,74.7% (active),26%,70% (active),54.2%,23%,79% (active),71.8% (active),21%,14%,60.5%,40%,88% (active),–
CC1(O)Cc2c(O)c3c(c(O)c2CC1O)C(=O)C=CC3=O (centres undefined),9%,51%,72.2% (active),6%,46%,69.2%,4%,43%,26.5%,7%,37%,14.9%,1%,56%,24.2%,9%,70% (active),–
COc1cccc2c1C(=O)c1c(O)c3c(c(O)c1C2=O)C[C@@](O)(C(C)=O)C[C@@H]3OC1CC(N(C)C)C(O)C(C)O1 (some centres undefined),98% (active),98% (active),86.5% (active),98% (active),98% (active),90.3% (active),99% (active),99% (active),90.8% (active),96% (active),97% (active),90.2% (active),99% (active),99% (active),88% (active),97% (active),97% (active),–
CCCCCCCCCCS(=O)CC(CO)NC(=O)/C=C/c1c(C)[nH]c(=O)[nH]c1=O (centres undefined),35%,93% (active),86.2% (active),20%,94% (active),89.8% (active),68%,98% (active),88.7% (active),34%,89% (active),84.2% (active),50%,96% (active),88.3% (active),53%,92% (active),–
Cc1ccc2c(c1)C1(C)OC(C=CC1=O)O2 (centres undefined),88% (active),100% (active),88.2% (active),97% (active),99% (active),91% (active),91% (active),100% (active),91% (active),82% (active),99% (active),90.5% (active),97% (active),100% (active),87.8% (active),94% (active),99% (active),–
Cc1n(CC(C)C)c2c([n+]1C)C(=O)c1ccccc1C2=O,34%,98% (active),85% (active),44%,99% (active),90.4% (active),44%,99% (active),91% (active),21%,95% (active),89% (active),60%,99% (active),89.5% (active),68%,98% (active),–
